Source: PubChem BioAssay (NCI)
This is part of a sample that, as a whole, favours compounds with a hit. Of some 83,000 tested, about 20% had one in any assay.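 Compound tested at a single concentration for 48 hours in 96-well plates; a percent growth value below 10 was scored as active.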 Values without a mark were called inactive. Active and inactive are the calls of the source.

Tests used:
Assay in all cases: NCI-60 one-dose screen, 48 h (100 = growth as untreated, 0 = no growth, -100 = all killed)
Conditions in all cases: 10 µM unless noted
[1] = system: SR leukemia
[2] = system: RPMI-8226 leukemia
[3] = system: OVCAR-8 ovarian
[4] = system: OVCAR-5 ovarian
[5] = system: OVCAR-4 ovarian
[6] = system: SK-OV-3 ovarian
[7] = system: IGROV1 ovarian
[8] = system: OVCAR-3 ovarian
[9] = system: HS 578T breast
[10] = system: NCI/ADR-RES ovarian

Row | SMILES | growth [1] | growth [2] | growth [3] | growth [4] | growth [5] | growth [6] | growth [7] | growth [8] | growth [9] | growth [10]
1 | O=C(Nc1cccc([N+](=O)[O-])c1)Nc1cccc([N+](=O)[O-])c1 | 38.2% | 12.4% | 63.3% | 89.6% | 39.3% | 87.6% | 63.6% | 27.6% | 94.6% | 52.1%
2 | COc1ccc(-c2cnc(-c3ccc(F)cc3)[nH]2)cc1 | -29.7% (active) | 44.5% | 103% | 116% | 98.3% | 121% | 95.3% | 91.3% | 99.2% | –
3 | S=c1[nH]nc(Cn2c3ccccc3c3ccncc32)o1 | 99.9% | 97.3% | 94.2% | 102% | 96.7% | 94.5% | 103% | 97.8% | 106% | –
4 | O=C(Cn1c2ccccc2c2ccncc21)N/N=C/c1c[nH]c2ccccc12 | 40.6% | -27.7% (active) | 40.9% | 107% | -60% (active) | 107% | 89.2% | 18.3% | 53.2% | –
5 | Cc1cc(O[C@@H]2O[C@@H](C)[C@H](O)[C@@H](O)[C@H]2O)c2c3c(c(O[C@@H]4O[C@@H](C)[C@H](O)[C@@H](O)[C@H]4O)cc2c1)C(=O)c1c(O)cccc1C3=O | 82.6% | 57.2% | 22.9% | 98.5% | 81.8% | 83.6% | 89.3% | 93.7% | -12.8% (active) | 36.4%
6 | COc1ccc(-c2ccc(NC(=O)Nc3cccc(C(F)(F)F)c3)c(C)n2)cc1 | 36.3% | 22.6% | 61.9% | 83% | 42.9% | 82.1% | 91.3% | 41.9% | 88.9% | –
7 | COc1ccc(-c2nnc(SCC(=O)Nc3ccc(C(=O)/C=C/c4ccc(OC)c(OC)c4)cc3)o2)cc1 | 60.1% | 60.1% | 88.1% | 124% | 86.9% | 84.6% | 85.9% | 100% | 93.4% | –
8 | Fc1cccc(F)c1C#Cc1ccc2cccnc2c1 | 75.4% | 70.2% | 87.3% | 136% | 75.1% | 95.7% | 56.3% | 83.5% | 91.6% | –
9 | CC(/C=C/C=C(\C)[C@H](O)[C@H](C)C(=O)O[C@H]1C[C@H](C)C=C2C=C[C@@]3(C)O[C@@H](O)CC(=O)[C@]3(C)[C@H]21)=C\C=C\C(=O)O | 1.43% (active) | 27.6% | 21.6% | 18.6% | 23% | 2.67% (active) | 5.48% (active) | 2.71% (active) | -3.26% (active) | 53.8%
10 | CCc1c(C)c2cc(-n3c(-c4ccc(OC)cc4)csc3=N)c(O)c(C)c2oc1=O | 3.54% (active) | -9.39% (active) | 17.9% | 44% | 12.3% | 43.8% | 25.1% | 9% (active) | 24.5% | –
11 | O=C(Nc1ccc(F)cc1)Nc1ccc(Cl)c([N+](=O)[O-])c1 | 31.8% | -28% (active) | 17.8% | 44.3% | 16.5% | 34% | 22.4% | 10.1% | 55.8% | –
12 | CC(C)(CCN=C(N)Nc1ccccn1)c1ccc(C(F)(F)F)cc1 | -41.3% (active) | -46.9% (active) | 15.7% | 37.4% | 22.3% | 42.5% | 11.9% | 32.1% | 62.1% | 31.4%
13 | CC1(C)CC(=O)C2=C(C1)OC1=C(C(=O)CC(C)(C)C1)C2c1ccc(OCc2cn(-c3ccc(F)cc3F)nn2)cc1 | 58.6% | 92.7% | 95.3% | 124% | 94.4% | 100% | 102% | 95.3% | 96.2% | 94%
14 | FC(F)(F)c1cn(CCN2CCOCC2)c2ncnc(Cl)c12 | -40.3% (active) | 99% | 18.7% | 106% | 82.4% | 101% | 13.4% | 63.3% | 81.9% | 92.8%
15 | C[C@]12CC[C@@H]3c4ccc(O)c(N)c4CC[C@H]3[C@@H]1CC[C@@H]2O | 98.1% | 85.5% | 104% | 117% | 110% | 128% | 136% | 100% | 99.2% | 105%
16 | C#CC(=O)/C=C/CCCCCCC#CC(=O)CCC(=O)C#CCCCCCC/C=C/C(=O)C#C | -34.8% (active) | -31.6% (active) | 8.53% (active) | 57.7% | 23.5% | 91.8% | -39.5% (active) | 7.03% (active) | 47% | –
17 | COc1ccc(/C=C/C(=O)c2ccc(NC(=O)CSc3nnc(-c4cc(OC)c(OC)c(OC)c4)o3)cc2)cc1 | -60.5% (active) | -43.7% (active) | -14.3% (active) | 7.48% (active) | -49.9% (active) | 85.2% | -39.2% (active) | -93.8% (active) | 45.3% | 3.13% (active)
18 | Nc1nccc(=S)[nH]1 | 87.1% | 96.6% | 104% | 111% | 114% | 102% | 107% | 109% | 103% | –
19 | CCNc1cc(S(=O)(=O)O)ccc1C | 113% | 98% | 97.3% | 106% | 110% | 92.4% | 106% | 116% | 104% | –
20 | O=C1C(Cl)=C(Nc2cccc3cc4ccccc4nc23)C(=O)c2ccccc21 | 45.1% | 48.7% | 32.6% | 53.8% | 55.4% | 44.3% | 37.2% | 64.4% | 95.2% | –
21 | C=CCOc1ccc(/C(Cl)=N/N=C(\Cl)c2cc(OC)c(OC)c(OC)c2)cc1 | 17% | 70.3% | 62.6% | 97.5% | 84.3% | 64.7% | 64% | 77.1% | 75.5% | –
22 | O=C1OC(N(Cc2ccc(Cl)cc2)c2ccccc2)c2ccccc21 (stereo not given) | 97.8% | 97.2% | 107% | 109% | 116% | 97.2% | 90.7% | 104% | 108% | 105%
23 | CCn1c(C)nc([N+](=O)[O-])c1Sc1nc(N)nc2nc[nH]c12 | 16.6% | 3.41% (active) | 24.1% | 31.7% | 47.4% | 5.32% (active) | 77.5% | 24.5% | 50.4% | –
24 | CCCCCn1ncc(-c2c(O)c(O)cc3c(O)c(-c4c(C)cc5c(-c6cnn(CCCCC)n6)c(O)c(O)cc5c4O)c(C)cc23)n1 | -29.1% (active) | 0.346% (active) | 8.04% (active) | 32.3% | 34.6% | -0.985% (active) | 13.2% | 8.42% (active) | 31% | –
25 | Cc1ncc(CO)c(C(=O)O)c1O | 86.8% | 131% | 104% | 105% | 103% | 104% | 107% | 94.8% | 102% | –
26 | O=c1c(-c2ccc3c(c2)OCO3)coc2c(CO)c(O)ccc12 | 13.4% | 2.57% (active) | 24.3% | 35.8% | 41.7% | -18.3% (active) | 5.08% (active) | -55.1% (active) | 6.65% (active) | 52%
27 | O=C(Nc1cccc(-n2ccc3c(NC(=O)c4ccccc4)nccc32)c1)c1cccc(C(F)(F)F)c1 | 1.05% (active) | -36.1% (active) | 3.8% (active) | 32.5% | 72.9% | 12.1% | 15.9% | -8.09% (active) | – | –
28 | CC[C@@]1(O)C(=O)OCc2c1cc1n(c2=O)Cc2c-1nc1ccccc1c2/C=N/OC(C)(C)C | -6.28% (active) | -2.84% (active) | 3.32% (active) | 10.5% | 30.1% | -15.7% (active) | 8.28% (active) | -27.3% (active) | 33% | –
29 | CN[C@@H](CCCNC(N)=NC/C=C(/C)CCC=C(C)C)C(=O)N(C)[C@@H](CCCNC(N)=NCC=C(C)C)C(=O)N[C@H](C)[C@H](OS(=O)(=O)O)c1ccc(OS(=O)(=O)O)c(COS(=O)(=O)O)c1 | 114% | 92.9% | 98.4% | 113% | 120% | 110% | 110% | 107% | 97.3% | –
